# Assay outcomes (PubChem BioAssay)
# SUMO Mot1 rescue = blocks SUMOylation pathway, rescuing yeast Mot1-301 growth; S. cerevisiae Mot1-301 growth rescue, ATP luminescence, 38.5C; percent above DMSO median, 100 means doubled; growth rescue, % at 18.8 µM; 320,000 compounds, 1% hits; AID 2716;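 active = every valid replicate shows activation above 250% relative to neutral control wells; inactive = the rest, any valid replicate at or below 250%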;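 also: OY570 slx delta 5 strain wells were the positive control but not used for scaling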
# NALP3 yeast inh = blocks the NALP3 inflammasome reconstituted in yeast | Yeast reconstituted NLRP3/ASC/caspase-1, beta-gal luminescence, 24 h | inhibition, % at 10 µM | 330,000 compounds, 0.39% hits;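 active = inhibition of 50% or more; inactive = inhibition below 50%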;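 also: plate controls were induced DMSO wells for no effect and uninduced yeast grown without galactose for full effect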
# CHT PAM = allosteric activators of human choline transporter CHT; B-score at 10 µM; CHT-expressing cells, membrane potential dye, choline EC20; stronger effect = higher value; LV-AA mutant CHT in HEK293 cells; 310,000 compounds, 0.49% hits; AID 488977; Q9GZV3;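 active = initial fluorescence not abnormally high and integrated response B-score, plate-corrected, over 3 SD above library mean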
# Target sequence (Q9GZV3 whole entry, looked up): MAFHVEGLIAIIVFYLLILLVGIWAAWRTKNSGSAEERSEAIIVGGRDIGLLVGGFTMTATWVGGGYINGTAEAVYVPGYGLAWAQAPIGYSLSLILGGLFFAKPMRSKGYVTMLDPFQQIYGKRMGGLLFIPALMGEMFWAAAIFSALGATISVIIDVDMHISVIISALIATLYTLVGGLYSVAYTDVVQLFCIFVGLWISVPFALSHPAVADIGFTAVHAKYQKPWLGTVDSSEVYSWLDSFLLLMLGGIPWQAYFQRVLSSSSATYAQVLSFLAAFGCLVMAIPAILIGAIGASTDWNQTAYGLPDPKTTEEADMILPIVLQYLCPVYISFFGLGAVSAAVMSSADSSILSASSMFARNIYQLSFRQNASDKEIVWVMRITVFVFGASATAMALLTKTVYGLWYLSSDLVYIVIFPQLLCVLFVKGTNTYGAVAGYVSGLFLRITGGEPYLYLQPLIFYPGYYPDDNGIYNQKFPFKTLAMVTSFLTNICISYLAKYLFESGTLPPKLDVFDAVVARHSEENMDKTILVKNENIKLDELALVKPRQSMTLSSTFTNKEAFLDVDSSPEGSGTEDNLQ
# A1 inh = inhibitors of the anti-apoptotic protein A1, read as caspase activation; MEF A1-2A-BIM cells, Caspase-Glo 3/7 luminescence, 3 h; percent of clofoctol response, vehicle zero; caspase activation, % (test concentration not listed); 330,000 compounds, 0.066% hits;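 active = over half of replicate activation scores above 10%, or exactly half above 10 with the replicate mean above 10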
# NALP1 inh = blocks the NALP1 inflammasome reconstituted in yeast; S. cerevisiae NALP1/ASC/caspase-1 growth, X-gal OD620, 72 h; 280,000 compounds, 0.61% hits; inhibition, % at 10 µM; in the data active = inhibition mostly above about 24%, no sharp cut-off; inactive = mostly below about 32%
# CHT inh = human CHT choline transport inhibition. Q9GZV3. CHT-expressing cells, membrane potential dye, choline response; stronger effect = lower value. B-score at 10 µM. 310,000 compounds, 0.86% hits. AID 488975;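 active = B-score over 3 SD under the library average, and starting fluorescence ratio not unusually high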;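 also: choline stimulus applied at its EC90 after an EC20 pre-addition; B-score computed on integrated fluorescence ratio after choline addition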
# NALP3 yeast conf = NALP3 inhibition confirmation in yeast. yeast expressing human NALP3, luminescence. shares compounds with NALP3 yeast inh. 1,300 compounds, 81% hits. inhibition, % at 10 µM; in the data active = inhibition above about 48%
# Casp1-ASC yeast = counter-screen for NALP3 inhibitors: yeast caspase-1-ASC | shares compounds with NALP3 yeast inh | yeast expressing Caspase-1-ASC, luminescence counter screen | inhibition, % at 10 µM | 1,000 compounds, 66% hits
# NALP3 yeast rt = yeast NALP3 inhibition, confirmed on retest; shares compounds with NALP3 yeast inh; yeast expressing human NALP3, luminescence read-out; inhibition, % at 10 µM; 1,000 compounds, 53% hits
# CHT inh conf = confirmation of human choline transporter CHT inhibitors; shares compounds with CHT inh; CHT-expressing cells, choline membrane potential dye; LV-to-AA substituted CHT, HEK293 cells; CHT activity remaining % of control (stronger effect = lower value), % at 10 µM; 2,400 compounds, 70% hits;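 active = choline transporter activity left, mean of duplicates at 10 µM, below buffer-only control mean minus 3 SD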;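 also: depolarization triggered by choline at its EC90 following an EC20 pre-addition; 0% = hemicholinium-3 full block and 100% = buffer-only control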
# HEK293 MPD ctr = counter-screen for CHT inhibitors: effect in parental HEK293 cells; shares compounds with CHT inh; membrane potential dye, choline response; active = decrease or increase beyond buffer ±3SD; membrane potential ratio readout (active if shifted either direction beyond buffer ±3SD; no single direction) at 10 µM; 2,400 compounds, 4% hits; AID 493222;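 also: parental cells lack the transporter so any hit is non-specific; ratio is peak minus trough fluorescence over baseline after EC90 choline challenge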
# * hit, by the source's call; i = inactive; · = not tested or not shown. An excerpt weighted towards active compounds, which were near 3% of everything screened. Rule as the data show it, unless noted: active = inhibition above about 50%; inactive = the rest.
SMILES,SUMO Mot1 rescue,NALP3 yeast inh,CHT PAM,A1 inh,NALP1 inh,CHT inh,CHT inh conf,HEK293 MPD ctr,others
Cc1cc(/C=C2\C(=O)NC(=O)N(Cc3ccco3)C2=O)c(C)n1-c1ccc(C(=O)O)cc1,54,4,i,0,-6,-6.3*,61%*,i,
Oc1ccc(C[C@H]2NCCc3cc(O)c(O)cc32)cc1O,14,13,i,1,-10,-6.5*,28%*,i,
O=[N+]([O-])c1cccc(CN2CC=C(c3ccc(F)cc3)CC2)c1,18,13,i,1,16,i,·,·,
NC(=O)c1ccc(N=Nc2c(O)[nH]c(=O)[nH]c2=O)cc1,-11,-4,i,1,27,i,·,·,
Cc1ccc2c(c1)C1CN(C)CCC1N2C(=O)Nc1cccc(C(F)(F)F)c1 (stereo not drawn),-5,7,i,-1,10,-5.4*,23%*,i,
CC(C)(O)C(=O)Nc1ccc([N+](=O)[O-])c(C(F)(F)F)c1,-20,3,·,0,·,·,·,·,
COc1cc2c(cc1OC)CN(c1ccc([N+](=O)[O-])c(C(F)(F)F)c1)CC2,16,50*,i,0,49,i,·,·,NALP3 yeast conf=23
Cc1ccc(C[n+]2c(-c3ccc(C)cc3)cc(-c3ccc(C)cc3)cc2-c2ccc(C)cc2)cc1,280*,78*,8.7*,1,·,i,·,·,NALP3 yeast conf=76*;Casp1-ASC yeast=72*;NALP3 yeast rt=75*
C[C@]12CCC3C(CC[C@H]4C[C@@H](O)CC[C@]34C)C1CCC2=O (stereo partly drawn),49,64*,·,0,·,·,·,·,NALP3 yeast conf=66*;Casp1-ASC yeast=63*;NALP3 yeast rt=44
OCCOCCO,-15,6,i,0,·,i,·,·,
C[C@]1(O)CCC2C3CC[C@H]4C[C@@H](OC(=O)CNC(=O)CN)CC[C@]4(C)C3CC[C@@]21C (stereo partly drawn),11,56*,·,0,·,·,·,·,NALP3 yeast conf=71*
COc1cccc(C2CC3C(=O)C=CC2N3Cc2ccccc2)c1 (stereo not drawn),17,26,i,0,69*,-5.3*,-59%*,-40*,
COC(=O)C1=C(c2ccc(Cl)c(C(F)(F)F)c2)C[C@@H]2CC[C@H]1N2C(=O)NCc1ccco1,17,-4,·,1,·,·,·,·,
O=C(COc1ccc(Cl)cc1)N1CCN(Cc2ccc([N+](=O)[O-])cc2)CC1,11,17,i,0,-9,-5.1*,i,i,
COc1cc(C=C2C(=O)NC(=O)NC2=O)ccc1OS(=O)(=O)c1ccccc1[N+](=O)[O-],-10,8,i,0,-16,-5.3*,55%*,i,
CN1CCN(c2cc(N3CCCCCC3)c(F)cc2[N+](=O)[O-])CC1,-9,25,i,0,41,i,·,·,
CCOP(=O)(OCC)C(NC(=O)c1cccc2ccccc12)C(Cl)(Cl)Cl (stereo not drawn),-10,2,i,1,27,i,·,·,
COc1cc(N2CCOCC2)ccc1C=C1C(=O)NC(=O)NC1=O,-15,-9,i,0,17,i,·,·,
Cc1ccc2c(c1)[C@@H]1CN(C)CC[C@@H]1N2C(=O)Nc1cccc(C(F)(F)F)c1,1,3,i,1,0,-7.2*,26%*,i,
COC(=O)C1=C(c2ccc(F)cc2OCc2ccccc2)C[C@@H]2CC[C@H]1N2C(=O)NCc1ccc([N+](=O)[O-])cc1,-1,17,·,0,·,·,·,·,
O=C1c2ccccc2C(=O)N1Cc1nc2ccccc2c(=O)n1-c1ccc(Br)cn1,122,61*,i,0,38,i,·,·,NALP3 yeast conf=74*;Casp1-ASC yeast=35;NALP3 yeast rt=34
CN(C)c1nc(OCCNC(=O)COc2ccc(Cl)cc2Cl)nc(N2CCCCC2)n1,-5,17,i,0,6,i,·,·,
CC(C)[C@]12CC(=O)[C@H](C)[C@H]1C2,-3,14,·,-1,·,·,·,·,
CCOC(=O)C1=Nc2ccccc2/C1=C\c1c(O)n(C)c(=O)n(C)c1=O,305,53*,i,0,-4,i,·,·,NALP3 yeast conf=45
CCOc1cc(C=C2C(=O)NC(=O)NC2=O)ccc1OS(=O)(=O)c1ccccc1,2,3,i,1,9,-7.3*,36%*,i,
SMILES,SUMO Mot1 rescue,NALP3 yeast inh,CHT PAM,A1 inh,NALP1 inh,CHT inh,CHT inh conf,HEK293 MPD ctr,others
Cn1cc(NC(=O)CCl)cn1,-4,-16,i,0,-4,i,·,·,
CCOc1cc2c(cc1OCC)-n1cccc1C(c1cccc(F)c1F)NC2 (stereo not drawn),2,15,i,0,-8,i,·,·,
Cn1c(O)c(C=Nc2ccccc2-c2ccccc2)c(=O)n(C)c1=O,-18,12,i,0,·,i,·,·,
O=[N+]([O-])c1ccc(N2CCCC2)c(F)c1Br,-6,52*,i,3,23,i,·,·,NALP3 yeast conf=60*;Casp1-ASC yeast=72*;NALP3 yeast rt=62*
Cc1cc(/C=C2\C(=O)NC(=O)N(Cc3ccco3)C2=O)c(C)n1-c1ccc(O)cc1,-8,1,i,0,-4,i,·,·,
CCCCCn1c(NC(=O)c2ccco2)c(C(=O)OCC)c2nc3ccccc3nc21,-4,-2,i,1,38,-5.6*,i,i,
Cc1ccc2c(c1)C1CN(C)CCC1N2C(=O)c1cn(-c2ccccc2)nc1-c1ccccc1 (stereo not drawn),148,25,i,0,3,i,·,·,
CCOC(=O)c1c(N)n(CCCOC(=O)c2ccco2)c2nc3ccccc3nc12,-10,20,i,-2,3,i,·,·,
Cc1ccc2c(c1)C1CN(C)CCC1N2C(=O)CCCN1C(=O)c2cccc3cccc(c23)C1=O (stereo not drawn),-6,-21,i,0,21,-5.9*,50%*,i,
C/C(=N\N=C(N)N)c1ccccc1,-8,2,i,0,-9,-9.9*,18%*,i,
